Assay results published in PubChem BioAssay (NCI).
The panel holds about 79,000 compounds, 15% with a hit somewhere; the sample as a whole holds those more often. Calls of active or inactive are those of the source. Cut-off read from the data, not from the text of the source: active = growth inhibition above about 70%; inactive = the rest.

Assays:
[1] = NCI Yeast Anticancer Drug Screen. Data for the rad50 strain (AID 155);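 note: 0% = growth of vehicle-only cultures of the same strain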; conditions: S. cerevisiae rad50 strain growth inhibition; at 50.0 µM; active compounds read high
Summary of the method: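 A DNA repair-deficient yeast mutant serves as the test organism; compound-induced growth inhibition is calculated against vehicle-treated cells.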

[2] = NCI Yeast Anticancer Drug Screen. Data for the mec2-1 strain (AID 157); conditions: S. cerevisiae mec2-1 strain, at 50.0 µM, active compounds read high
Summary of the method: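 Mutant yeast (mec2-1) grown with compound; growth inhibition relative to vehicle control reported.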

[3] = NCI Yeast Anticancer Drug Screen. Data for the sgs1 mgt1 strain (AID 161);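 note: 0% = growth of cultures given vehicle only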; conditions: S. cerevisiae sgs1 mgt1 strain, at 50.0 µM, active compounds read high
Summary of the method: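 Growth of a repair-deficient yeast mutant was monitored after compound treatment and expressed as inhibition relative to vehicle-treated cultures.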

[4] = NCI Yeast Anticancer Drug Screen. Data for the cln2 rad14 strain (AID 165);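 note: 0% = growth equal to vehicle treated cultures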; conditions: S. cerevisiae cln2 rad14 strain, at 50.0 µM, active compounds read high
Summary of the method: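 Readout is yeast growth inhibition versus vehicle-treated controls, using a strain with cln2 and rad14 alterations exposed to compound.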

[5] = NCI Yeast Anticancer Drug Screen. Data for the bub3 strain (AID 167); conditions: S. cerevisiae bub3 mutant strain, at 50.0 µM, active compounds read high
Summary of the method: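 Inhibition values come from growth of compound-treated mutant yeast normalised to vehicle-treated controls.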

[6] = NCI Yeast Anticancer Drug Screen. Data for the mlh1 rad18 strain (AID 175); conditions: S. cerevisiae mlh1 rad18 strain growth inhibition; at 50.0 µM; active compounds read high
Summary of the method: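 Genetically defined yeast (DNA repair-deficient) exposed to compounds; growth inhibition determined relative to vehicle.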

Measured: growth inhibition

O=C(NC(Cc1c[nH]c2ccccc12)C(=O)O)C(=O)c1c[nH]c2ccccc12 (stereo unspecified)
inactive: [1] -9.9% | [2] -14.6% | [3] 27.5% | [4] 0.9% | [5] 15.2% | [6] 4.2%

N#CCCN(C1=NN(C(=O)CC(=O)Nc2ccccc2)C(c2ccccc2)C1)c1ccccc1Cl (stereo unspecified)
inactive: [1] -5.05% | [2] -3.9% | [3] -36% | [4] 27.9% | [5] -1.15% | [6] -9.2%

CC1(C)OC(=O)c2ccccc21
inactive: [1] 30.1% | [2] 3% | [3] -5.05% | [4] -14.8% | [5] 1.35% | [6] 2.2%

CN(C)N=Nc1ccc(Cl)cc1
inactive: [1] -5.15% | [2] 21.9% | [3] 16.6% | [4] -56.6% | [5] 35% | [6] 8.3%

CC1=C(C#N)C(=O)OC1(C)C1CCCC(=O)C1 (stereo unspecified)
inactive: [1] -24.8% | [2] -1.45% | [3] -11.3% | [4] -2.7% | [5] 1.95% | [6] -3.75%

Nc1cc(C(F)(F)F)ccc1F
inactive: [1] 2.5% | [2] -13.8% | [3] -9% | [4] -5.6% | [5] 6.65% | [6] 27.4%

COc1ccc(/C(=N/N)c2ccccc2)cc1
inactive: [1] 3.6% | [2] -40.5% | [3] -23.6% | [4] -42.4% | [5] -18.8% | [6] -2.15%

Cn1c(-c2ccccc2)nc(-c2ccccc2)[n+]1[O-]
inactive: [1] 8.75% | [2] -0.55% | [3] 1.85% | [4] 9.8% | [5] 0.6% | [6] 28.6%

N#C/C(=C\N1CC(=O)NC1=S)C(N)=O
inactive: [1] -79.8% | [2] -12.6% | [3] -30.9% | [4] -22.1% | [5] -23.2% | [6] -69.5%

CCOC(=O)NC1c2ccccc2Oc2ccccc21
inactive: [1] -4.5% | [2] -5.4% | [3] 4.95% | [4] -16.3% | [5] 11% | [6] 2.3%

CC(O)COC(C)c1ccccc1 (stereo unspecified)
inactive: [1] 9.05% | [2] 0.3% | [3] -0.7% | [4] 5.35% | [5] -6.45% | [6] 2.1%

Cc1cc(Cl)ccc1OCC(=O)OCCBr
inactive: [1] 3.55% | [2] 17.9% | [3] 5.35% | [4] -23.2% | [5] -22.9% | [6] -8.15%

C/C(=N\NC(C)(C)C)c1sc(-c2nc(C)c(/C(C)=N/NC(C)(C)C)s2)nc1C
inactive: [1] 46.5% | [2] 3.9% | [3] -7.5% | [4] -20.6% | [5] 22.1% | [6] 21.8%

CC1CN=C(c2ccccn2)C(c2ccccn2)=N1 (stereo unspecified)
inactive: [1] 4.85% | [2] 6.6% | [3] 14.5% | [4] -1.1% | [5] 17.4% | [6] 10.2%

O=C1C(OC(=O)c2ccccc2)=C(c2ccc(O)cc2)C(=O)C(OC(=O)c2ccccc2)=C1c1ccc(O)cc1
inactive: [1] 24.1% | [2] 0.45% | [3] 5.55% | [4] 9.75% | [5] 17.2% | [6] -44.6%

CC(C)/C=C\C(=O)CC(C)C
inactive: [1] -3.65% | [2] 28.8% | [3] 9.35% | [4] 5.9% | [5] 17.4% | [6] 18.6%

O=C1NC(CO)C(=O)NC1CO (stereo unspecified)
inactive: [1] 3.7% | [2] -4.4% | [3] -12.2% | [4] -2.75% | [5] 0.25% | [6] -4.8%

CN(C)C(=S)c1cccc2ccccc12
inactive: [1] 5.1% | [2] -10.5% | [3] -1.95% | [4] -31.4% | [5] -27.2% | [6] -8.45%

c1ccc(Sc2cc(Sc3ccccc3)c3cccccc2-3)cc1
inactive: [1] 17.9% | [2] -21.9% | [3] -27.4% | [4] -6.05% | [5] 5.25% | [6] 3.2%

CCCS(=O)(=O)N1CCC(C)CC1
inactive: [1] 5.7% | [2] -21.1% | [3] 5.85% | [4] -8.65% | [5] -8.55% | [6] 1.6%

CC/C(=C\c1ccc(NC(C)=O)cc1)c1ccncc1
inactive: [1] -5.6% | [2] -16.6% | [3] 7.2% | [4] -0.85% | [5] -12.8% | [6] -4.6%

CN(c1ccccc1)c1nc(=[N+](C)C)ss1
inactive: [1] 35.4% | [2] 26.5% | [3] 17% | [4] 24.1% | [5] 4.3% | [6] 31.8%

Cc1ccc(NCC#N)cc1
inactive: [1] 27.1% | [2] 15.2% | [3] -1.1% | [4] -12.6% | [5] 15.4% | [6] 36.5%

CCOc1ccc(-n2c(C)c(COC(=O)NC)c(COC(=O)NC)c2C)cc1
inactive: [1] 16.1% | [2] -5.9% | [3] 68.9% | [4] 3.8% | [5] 67.2%
active: [6] 92.5%

COc1cc2c(cc1OC)[C@H]1Cc3cc(OC)c(OC)cc3[C@@H](C2)N1C(C)=O
inactive: [1] -2.1% | [2] -11.2% | [3] -16.6% | [4] 22.6% | [5] 20.9% | [6] -3.6%

O=C(Nc1cccc2c1[nH]c1c(-c3ccccc3)nccc12)c1ccccc1[N+](=O)[O-]
inactive: [1] 58.1% | [2] 45.1% | [3] 49.2% | [4] 23.2% | [5] 42.6% | [6] 51.5%

NC(CC(=O)O)CC(=O)O
inactive: [1] 12.9% | [2] 2.6% | [3] 1.8% | [4] 14.7% | [5] 5.65% | [6] 17.8%

CC(=O)c1ccc2cc(Cl)ccc2c1
inactive: [1] 30.2% | [2] 3.45% | [3] 3.5% | [4] -29.9% | [5] 0.35% | [6] 4.2%

O=[N+]([O-])c1ccc(Cl)cc1N/N=C/c1cccs1
inactive: [1] -46.1% | [2] -40.2% | [3] -40.8% | [4] -9.5% | [5] -30.8% | [6] -31.8%

COc1ccc(-c2oc(/C=N/NC(N)=S)c([N+](=O)[O-])c2-c2ccc(OC)c(OC)c2)cc1OC
inactive: [1] 44.6% | [2] 22.8% | [3] 44% | [4] 24.4% | [5] 28.9% | [6] 34.6%

Cc1ccccc1NCC#N
inactive: [1] -23.9% | [2] -26% | [3] -19.2% | [4] -15.2% | [5] 10% | [6] -11.6%

COc1ccc(S(=O)(=O)Nc2cccc(C(F)(F)F)c2)cc1
active: [1] 99% | [2] 99.7% | [3] 99.5% | [4] 98.5% | [5] 99.3% | [6] 99.5%

CC(=O)Nc1ccc2c(c1)CCCC2
inactive: [1] 5.75% | [2] -4.45% | [3] -0.8% | [4] -71.6% | [5] -2.95% | [6] -16.4%

CCSc1cc2c(cc1O)CC[C@@H]1[C@@H]2CC[C@]2(C)[C@@H](O)CC[C@@H]12
inactive: [1] -6.6% | [2] -18.1% | [3] -6.95% | [4] -7.5% | [5] 22.4% | [6] -27.6%

CCC(=O)OC1C(OC2C(C)C(OC3CC(C)(OC)C(O)C(C)O3)C(C)C(=O)OC(CC)C(C)(O)C(O)C(C)C(=O)C(C)CC2(C)O)OC(C)CC1N(C)C (stereo unspecified)
inactive: [1] -18.1% | [2] -28.1% | [3] -31.2% | [4] 5.7% | [5] -3% | [6] -76.8%

Oc1ccccc1C=Nc1ccc(Cl)cc1
inactive: [1] -1.35% | [2] 3.6% | [3] -5.5% | [4] -12.7% | [5] -21.6% | [6] 6.85%

O=C1C(Cl)=C(Nc2ccc([N+](=O)[O-])cc2)C(=O)c2ccccc21
inactive: [1] 6.6% | [2] 2.55% | [3] 4.6% | [4] -40% | [5] -0.7% | [6] 5.5%

COC1=CC(=O)c2nc3ccccc3c3ccnc1c23
inactive: [4] 51.2%
active: [1] 87% | [2] 76.1% | [3] 83.2% | [5] 87.3% | [6] 87.2%

CCCCCCCCCCCCCCCCCCCCCCCCSC(=N)N
inactive: [1] 10.6% | [2] 0.15% | [3] 16.5% | [4] 26.4% | [5] -6.15% | [6] 12.9%

CCCC1(C)OCC(CCl)O1 (stereo unspecified)
inactive: [1] -41.6% | [2] -28.4% | [3] -14.6% | [4] -13.2% | [5] -18.3% | [6] 0.15%

CN(Cc1ccccc1)C(=O)c1ccccc1C(=O)O
inactive: [1] -9.2% | [2] -2.85% | [3] -4.75% | [4] -15.9% | [5] -4.95% | [6] 13.2%
